According to PubChem BioAssay (NCI):
Compounds without any hit were thinned out: in the full panel of roughly 83,000, 20% have a hit.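 Single-concentration screen, 48 h exposure, 96-well plates. Endpoint: percent growth. Below 10 = active.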 Activity calls are given as the source filed them.

Columns and labels:
Assay in all cases: NCI-60 one-dose screen, 48 h (100 = growth as untreated, 0 = no growth, -100 = all killed)
Details in all cases: 10 µM unless noted
SK-MEL-2 melanoma = system: SK-MEL-2 melanoma
EKVX NSCLC = system: EKVX NSCLC
SN12C renal = system: SN12C renal
UO-31 renal = system: UO-31 renal
TK-10 renal = system: TK-10 renal
ACHN renal = system: ACHN renal
CAKI-1 renal = system: CAKI-1 renal
A498 renal = system: A498 renal
CCRF-CEM leukemia = system: CCRF-CEM leukemia
MOLT-4 leukemia = system: MOLT-4 leukemia
SR leukemia = system: SR leukemia
RPMI-8226 leukemia = system: RPMI-8226 leukemia
OVCAR-8 ovarian = system: OVCAR-8 ovarian
OVCAR-5 ovarian = system: OVCAR-5 ovarian
OVCAR-4 ovarian = system: OVCAR-4 ovarian
SK-OV-3 ovarian = system: SK-OV-3 ovarian
IGROV1 ovarian = system: IGROV1 ovarian
OVCAR-3 ovarian = system: OVCAR-3 ovarian
HS 578T breast = system: HS 578T breast
NCI/ADR-RES ovarian = system: NCI/ADR-RES ovarian

Measured: growth

Clc1cccc(Nc2nc(Nc3cnc4ccccc4c3)c3[nH]cnc3n2)c1
inactive: SK-MEL-2 melanoma 81.1% | EKVX NSCLC 41.3% | SN12C renal 61.2% | UO-31 renal 60.7% | TK-10 renal 114% | ACHN renal 73.5% | CAKI-1 renal 59% | A498 renal 60% | CCRF-CEM leukemia 84.8% | MOLT-4 leukemia 90.6% | SR leukemia 80.8% | RPMI-8226 leukemia 78.3% | OVCAR-8 ovarian 75.6% | OVCAR-5 ovarian 89.3% | OVCAR-4 ovarian 93.9% | SK-OV-3 ovarian 71.2% | IGROV1 ovarian 62.3% | OVCAR-3 ovarian 73.6% | HS 578T breast 65.6% | NCI/ADR-RES ovarian 87.2%

O=C1CCc2c(sc3[nH]c(=S)n(Cc4ccccc4)c(=O)c23)C1
inactive: EKVX NSCLC 13.9% | TK-10 renal 29.6% | ACHN renal 21.8% | CAKI-1 renal 24.1% | A498 renal 57.6% | MOLT-4 leukemia 28.8% | SR leukemia 15.5% | OVCAR-8 ovarian 14.3% | OVCAR-4 ovarian 21.8% | SK-OV-3 ovarian 22.2% | IGROV1 ovarian 34.2%
active: SK-MEL-2 melanoma -15.4% | SN12C renal 7.15% | UO-31 renal -4.69% | CCRF-CEM leukemia 4.68% | RPMI-8226 leukemia 3.36% | OVCAR-5 ovarian 9.59% | OVCAR-3 ovarian 9.16% | HS 578T breast -3.81% | NCI/ADR-RES ovarian 4.56%

CC(=O)Nc1ccc2c(c1)c(NC(C)=O)nn2C(=O)Nc1ccc(Cc2ccccc2)cc1
inactive: SK-MEL-2 melanoma 12.9% | EKVX NSCLC 71.3% | SN12C renal 82.9% | UO-31 renal 68.2% | TK-10 renal 85% | ACHN renal 65.8% | CAKI-1 renal 49.2% | A498 renal 90.6% | CCRF-CEM leukemia 89.8% | MOLT-4 leukemia 93.6% | SR leukemia 98.7% | RPMI-8226 leukemia 88.8% | OVCAR-8 ovarian 71.8% | OVCAR-5 ovarian 67.1% | OVCAR-4 ovarian 89.4% | SK-OV-3 ovarian 67.3% | IGROV1 ovarian 83.2% | OVCAR-3 ovarian 84.4% | HS 578T breast 56.9% | NCI/ADR-RES ovarian 89.4%

COc1ccc(S(=O)(=O)NCCCNc2cc(-c3c(-c4cccc(OC)c4)nc4sccn34)ccn2)cc1
inactive: SK-MEL-2 melanoma 53.3% | EKVX NSCLC 48.4% | SN12C renal 36% | UO-31 renal 18% | TK-10 renal 73.4% | ACHN renal 33.2% | CAKI-1 renal 32% | A498 renal 36.7% | CCRF-CEM leukemia 26.5% | MOLT-4 leukemia 19.2% | SR leukemia 43.5% | RPMI-8226 leukemia 13.1% | OVCAR-8 ovarian 38.5% | OVCAR-5 ovarian 86.3% | OVCAR-4 ovarian 36.4% | SK-OV-3 ovarian 73.4% | IGROV1 ovarian 51.8% | OVCAR-3 ovarian 52.1% | HS 578T breast 62.9% | NCI/ADR-RES ovarian 32.5%

CC/C=C\C[C@H](F)C/C=C1/C(=O)C=C[C@@H]1C/C=C\CCCC(=O)OC
inactive: SK-MEL-2 melanoma 41% | EKVX NSCLC 31.6% | TK-10 renal 50.4% | A498 renal 84.8% | OVCAR-5 ovarian 68.2% | OVCAR-4 ovarian 24.2% | SK-OV-3 ovarian 50.3% | IGROV1 ovarian 10.6% | HS 578T breast 45.2% | NCI/ADR-RES ovarian 14.2%
active: SN12C renal -14.4% | UO-31 renal -4.75% | ACHN renal -52% | CAKI-1 renal 9.44% | CCRF-CEM leukemia -21.4% | MOLT-4 leukemia -23.5% | SR leukemia -25.8% | RPMI-8226 leukemia -10.4% | OVCAR-8 ovarian -15.4% | OVCAR-3 ovarian -13.2%

O=c1ccc2cc3ccccc3cc2[nH]1
active: CCRF-CEM leukemia -72.7%
inactive: SK-MEL-2 melanoma 97.5% | EKVX NSCLC 28.1% | SN12C renal 94.4% | UO-31 renal 76.4% | TK-10 renal 119% | ACHN renal 108% | CAKI-1 renal 78.4% | A498 renal 97.9% | MOLT-4 leukemia 87.3% | SR leukemia 82.1% | RPMI-8226 leukemia 87.4% | OVCAR-8 ovarian 105% | OVCAR-5 ovarian 82% | OVCAR-4 ovarian 95.1% | SK-OV-3 ovarian 102% | IGROV1 ovarian 98.2% | OVCAR-3 ovarian 87.4% | HS 578T breast 50.9% | NCI/ADR-RES ovarian 93%

CN1CCN(Cc2ccc(NC(=O)c3cncc(C#Cc4cncc5nccnc45)c3)cc2C(F)(F)F)CC1
inactive: EKVX NSCLC 71.2% | SN12C renal 31.7% | UO-31 renal 20.4% | TK-10 renal 96% | ACHN renal 24% | CAKI-1 renal 22.2% | A498 renal 21.4% | CCRF-CEM leukemia 58.2% | MOLT-4 leukemia 37% | SR leukemia 63.7% | RPMI-8226 leukemia 36.9% | OVCAR-8 ovarian 62.1% | OVCAR-5 ovarian 36.4% | OVCAR-4 ovarian 38.9% | SK-OV-3 ovarian 74.7% | IGROV1 ovarian 22.2% | OVCAR-3 ovarian 69.9% | HS 578T breast 39.6% | NCI/ADR-RES ovarian 72.4%
active: SK-MEL-2 melanoma -13.2%

Nc1nc2c(c3ncccc13)C(c1cccc(Br)c1)Cc1ncccc1-2 (stereo not given)
active: SK-MEL-2 melanoma 3.12% | A498 renal -14.9% | CCRF-CEM leukemia 8.84% | MOLT-4 leukemia 7.86% | SR leukemia 2.96% | OVCAR-3 ovarian -8.61%
inactive: EKVX NSCLC 41% | SN12C renal 34.4% | UO-31 renal 33.8% | TK-10 renal 35.2% | ACHN renal 43% | CAKI-1 renal 41.4% | RPMI-8226 leukemia 34% | OVCAR-8 ovarian 26.6% | OVCAR-5 ovarian 50.6% | OVCAR-4 ovarian 58% | SK-OV-3 ovarian 16.5% | IGROV1 ovarian 42% | HS 578T breast 37.2% | NCI/ADR-RES ovarian 11.4%

O=[N+]([O-])c1cccc(-c2nc3sccn3c2-c2ccnc(NCCCNS(=O)(=O)c3ccc(F)cc3)n2)c1
active: SK-MEL-2 melanoma -15.9% | UO-31 renal -26.8% | ACHN renal 5.38% | CAKI-1 renal 9.79% | CCRF-CEM leukemia 1.95% | MOLT-4 leukemia -18.2% | SR leukemia 9.01% | RPMI-8226 leukemia -29.7% | OVCAR-8 ovarian 3.44% | OVCAR-4 ovarian -5.32% | IGROV1 ovarian 5.03% | OVCAR-3 ovarian 4.12% | NCI/ADR-RES ovarian -15.5%
inactive: EKVX NSCLC 18.3% | SN12C renal 10.6% | TK-10 renal 44.6% | A498 renal 29.7% | OVCAR-5 ovarian 59.1% | SK-OV-3 ovarian 37.1% | HS 578T breast 22.2%

Cc1ccc(N)cc1F
inactive: SK-MEL-2 melanoma 97.1% | EKVX NSCLC 98% | SN12C renal 96% | UO-31 renal 92.6% | TK-10 renal 123% | ACHN renal 99.8% | CAKI-1 renal 74.5% | A498 renal 98.2% | CCRF-CEM leukemia 102% | MOLT-4 leukemia 92.3% | SR leukemia 121% | RPMI-8226 leukemia 121% | OVCAR-8 ovarian 96.4% | OVCAR-5 ovarian 109% | OVCAR-4 ovarian 113% | SK-OV-3 ovarian 102% | IGROV1 ovarian 104% | OVCAR-3 ovarian 102% | HS 578T breast 86.4% | NCI/ADR-RES ovarian 94.2%

C=C(C[n+]1ccccc1)[C@@H]1CC[C@]2(C(=O)OC)CC[C@]3(C)[C@H](CC[C@@H]4[C@@]5(C)CC[C@H](O)C(C)(C)[C@@H]5CC[C@]43C)[C@@H]12
inactive: SK-MEL-2 melanoma 100% | EKVX NSCLC 104% | SN12C renal 95.4% | UO-31 renal 74% | TK-10 renal 113% | ACHN renal 96.5% | CAKI-1 renal 90.6% | A498 renal 123% | CCRF-CEM leukemia 99% | MOLT-4 leukemia 101% | SR leukemia 108% | RPMI-8226 leukemia 91.1% | OVCAR-8 ovarian 102% | OVCAR-5 ovarian 102% | OVCAR-4 ovarian 99.7% | SK-OV-3 ovarian 95% | IGROV1 ovarian 98% | OVCAR-3 ovarian 108% | HS 578T breast 101% | NCI/ADR-RES ovarian 103%

Oc1c(Cl)cc(Cl)cc1CNc1nccnn1
inactive: SK-MEL-2 melanoma 115% | EKVX NSCLC 94.4% | SN12C renal 90.4% | UO-31 renal 93.5% | TK-10 renal 113% | ACHN renal 99.8% | CAKI-1 renal 89.6% | A498 renal 88.7% | CCRF-CEM leukemia 111% | MOLT-4 leukemia 101% | SR leukemia 93.5% | RPMI-8226 leukemia 105% | OVCAR-8 ovarian 108% | OVCAR-5 ovarian 101% | OVCAR-4 ovarian 106% | SK-OV-3 ovarian 107% | IGROV1 ovarian 96.3% | OVCAR-3 ovarian 92.1% | HS 578T breast 114% | NCI/ADR-RES ovarian 98.5%

C=C1CC[C@@H]2[C@](C)(COC(C)=O)[C@H](OC(C)=O)CC[C@@]2(C)[C@@H]1CC(Nc1ccc(S(=O)(=O)Nc2ccc(Cl)nn2)cc1)C1=CCOC1=O (stereo not given in full)
inactive: SK-MEL-2 melanoma 58.3% | EKVX NSCLC 87.3% | UO-31 renal 18.4% | TK-10 renal 69.8% | ACHN renal 16.1% | CAKI-1 renal 31.8% | A498 renal 89% | OVCAR-8 ovarian 16.9% | OVCAR-5 ovarian 44.6% | OVCAR-4 ovarian 30.8% | SK-OV-3 ovarian 86.1% | IGROV1 ovarian 43.3% | HS 578T breast 75.6% | NCI/ADR-RES ovarian 16.7%
active: SN12C renal -27.6% | CCRF-CEM leukemia -10.3% | MOLT-4 leukemia 0.401% | SR leukemia -5.26% | RPMI-8226 leukemia -19.2% | OVCAR-3 ovarian -56.1%

C(=N\Nc1nnn(Cc2ccccc2)n1)/c1ccccc1
active: OVCAR-3 ovarian -38.1% | NCI/ADR-RES ovarian -0.167%
inactive: SK-MEL-2 melanoma 34% | EKVX NSCLC 57.6% | SN12C renal 67.5% | UO-31 renal 61.2% | TK-10 renal 76.6% | ACHN renal 67.2% | CAKI-1 renal 95.2% | A498 renal 38.2% | CCRF-CEM leukemia 35% | MOLT-4 leukemia 38.2% | SR leukemia 17.2% | RPMI-8226 leukemia 31.2% | OVCAR-8 ovarian 39.8% | OVCAR-5 ovarian 93.1% | OVCAR-4 ovarian 79.4% | SK-OV-3 ovarian 35.9% | IGROV1 ovarian 50.4% | HS 578T breast 36.5%

CCCCCCCCCC(=O)Oc1ccc(/C(=C(/C)c2ccccc2)c2ccc(OCCN3CCCC3)cc2)cc1
active: SK-MEL-2 melanoma -31.5% | UO-31 renal 7.66% | CAKI-1 renal 1.34% | A498 renal 1.68% | MOLT-4 leukemia 2.39% | SR leukemia -25.7% | RPMI-8226 leukemia -21.8%
inactive: EKVX NSCLC 44.1% | SN12C renal 44.8% | TK-10 renal 43% | ACHN renal 35.2% | CCRF-CEM leukemia 13.1% | OVCAR-8 ovarian 54.5% | OVCAR-5 ovarian 54.4% | OVCAR-4 ovarian 32.6% | SK-OV-3 ovarian 33.9% | IGROV1 ovarian 44.6% | OVCAR-3 ovarian 42.9% | HS 578T breast 11.9% | NCI/ADR-RES ovarian 28%
